SMARCA2 act: increases SMARCA2 function in MMTV reporter cells. MG213 cells, MMTV-luciferase reporter, dexamethasone, overnight. activation, % at 9.1 µM. 1% of 370,000 active; in the data active means activation above about 7.8%;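 further: 0% = vehicle wells and 100% = reference activator wells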
DYRK1A inh: inhibitors of rat Dyrk1A kinase; ADP-Glo luminescence, NFATc1 peptide; inhibition, % at 12.5 µM; 0.43% of 310,000 active; in the data active means inhibition above about 50%;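 further: plate controls were vehicle with enzyme for no effect and no enzyme for full effect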
esBAF inh: SWI/SNF esBAF complex inhibition; mouse ES cells, Bmi1-luciferase knock-in reporter, 24 h; 100% = twice the neutral-well signal; reporter increase, % at 12.5 µM; 2% of 350,000 active; AID 602393; in the data active means activation above about 40%; inconclusive means no clear call, values can overlap the other calls;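 further: 0% = median of the plate's neutral control wells and 100% = double that signal; a rise in the Bmi1 reporter signal indicates esBAF inhibition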
dFosB act: activators of mouse delta FosB homodimer; P13346; purified delta FosB, TAMRA-CDK5 oligo fluorescence polarization; percent of positive-control signal above neutral wells; activation, % at 25 µM; 0.99% of 340,000 active;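 active means mean activation above about 17%, with every replicate also reaching it, limit read from the data, passing the limit was not always enough; inconclusive means only one of the two conditions met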
Rtt109 HAT inh: inhibitors of Candida albicans Rtt109/Vps75 histone acetyltransferase; inhibition, % at 34.9 µM; Q5AAJ8; AID 540336; purified Rtt109/Vps75, ThioGlo CoA-SH fluorescence, 4 h; 0.16% of 330,000 active;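 active means inhibition of at least 50% in every replicate; inconclusive means best replicate reaches 50% inhibition but some replicates fall short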
CDK5 p35 inh: blocks human CDK5/p35 kinase activity. Q00535+Q15078. Recombinant CDK5/p35, ADP-Glo luminescence, 60 min. AID 488839. inhibition, % at 10 µM. 0.01% of 330,000 active;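 active means highest replicate inhibition of at least 50% and at least 75% of replicates reaching 50%; inconclusive means only one of the two criteria met; inactive means both criteria failed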;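 further: plate controls were DMSO neutral control for no effect and GW8510 at 10 µM for full effect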
Target sequence (Q00535 whole entry, looked up): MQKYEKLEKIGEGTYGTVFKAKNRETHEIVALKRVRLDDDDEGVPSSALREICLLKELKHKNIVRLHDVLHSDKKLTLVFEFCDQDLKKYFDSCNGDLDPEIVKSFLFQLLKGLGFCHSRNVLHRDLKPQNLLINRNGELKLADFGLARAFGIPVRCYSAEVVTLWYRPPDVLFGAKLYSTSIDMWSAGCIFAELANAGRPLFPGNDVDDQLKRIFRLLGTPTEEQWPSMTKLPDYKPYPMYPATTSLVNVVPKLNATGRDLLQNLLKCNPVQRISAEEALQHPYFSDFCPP
Target sequence (Q15078 whole entry, looked up): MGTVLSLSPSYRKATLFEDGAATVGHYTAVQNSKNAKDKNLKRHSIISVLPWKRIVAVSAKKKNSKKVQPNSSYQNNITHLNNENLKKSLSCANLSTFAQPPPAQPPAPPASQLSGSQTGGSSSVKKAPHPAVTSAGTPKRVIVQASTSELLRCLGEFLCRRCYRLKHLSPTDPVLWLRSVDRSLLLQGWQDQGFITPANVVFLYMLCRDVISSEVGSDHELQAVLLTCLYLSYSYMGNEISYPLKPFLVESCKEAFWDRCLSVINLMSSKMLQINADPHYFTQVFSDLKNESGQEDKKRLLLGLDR
SMARCA2 conf: SMARCA2 activation, confirmation screen; shares compounds with SMARCA2 act; MG213 cells, MMTV-luciferase with dexamethasone, luminescence, overnight; MG213 cells expressing E1A, Rb sequestered; DMSO wells 0%, reference activator 100%; activation, % at 9.1 µM; 30% of 3,500 active;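 active means activation above its plate's cutoff, the mean activation of tested wells plus 3 SD, cut at about 7.9% in these data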
GAL4-VP16 Luc: GAL4-VP16 reporter activation counter-screen. 41% of 3,500 active. shares compounds with SMARCA2 act. activation, % at 9.1 µM. HEK293 GAL4-VP16 pG5luc reporter, luciferase luminescence; scaled: DMSO wells 0%, SAHA wells 100%. AID 686939;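 active means activation above the solvent-only control well mean plus 3 SD, averaged across control plates, cut at about 5.2% in these data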
* hit, by the source's call; ? = inconclusive; · = not tested or not shown. Compounds with a hit are over-represented: about 3.2% of the library has one in this group of screens.

SMILES	SMARCA2 act	DYRK1A inh	esBAF inh	dFosB act	Rtt109 HAT inh	CDK5 p35 inh	SMARCA2 conf	GAL4-VP16 Luc
CN(C)CC(=O)Nc1ccc2c(c1)[C@@H]1C[C@@H](CC(=O)NCCc3ccccc3)O[C@@H](CO)[C@@H]1O2	·	·	-3	·	·	·	·	·
COCC#Cc1ccc2c(c1)O[C@@H](CN(C)CC1CCOCC1)[C@@H](C)CN([C@@H](C)CO)S2(=O)=O	·	·	-3	·	·	·	·	·
C[C@@H]1CN([C@@H](C)CO)S(=O)(=O)c2ccc(C3=CCCCC3)cc2O[C@@H]1CN(C)C(=O)c1ccncc1	·	·	1	·	·	·	·	·
COC(=O)c1cc(NC(=O)c2c(C)noc2C)ccc1N1CCOCC1	9.2*	-3	-8	3	-7	1	3	0
O=C(NN=C(Cc1ccccc1)Cc1ccccc1)c1ccccc1F	1	2	·	0	-2	1	·	·
C[C@@H]1CCCCO[C@H](CN(C)S(=O)(=O)c2ccccc2)[C@H](C)CN([C@@H](C)CO)C(=O)c2cc(NS(=O)(=O)c3ccc(Cl)cc3)ccc2O1	·	·	0	·	·	·	·	·
O=C(C[C@H]1CC[C@H](NC(=O)CN2CCOCC2)[C@H](CO)O1)NCCc1ccncc1	·	·	2	·	·	·	·	·
COc1ccc2c(c1)CCc1c(C(=O)NCc3cccnc3)noc1-2	10*	9	19	-8	-6	-1	0	6.4*
O=C(N[C@@H]1CC[C@H](CC(=O)N2CCOCC2)O[C@H]1CO)c1ccc2c(c1)OCO2	·	·	-8	·	·	·	·	·
Cc1oc2c(c1C(=O)O)C(=O)c1ccccc1C2=O	-3	7	-15	3	-3	-2	·	·
O=C(Nc1ccc(N2CCOCC2)cc1)c1nc2ccccc2s1	12*	-11	-46	-5	-3	0	8.5*	12*
c1ccc(NC2=Nc3cccc4cccc2c34)cc1	-2	41	16	-1	1	1	·	·
Cc1ccc(C2=[N+]([O-])C(C)(C)N(O)C2(C)C)cc1	-4	0	·	2	23	-2	·	·
O=C(NNC1=C(C(=O)C(F)(F)F)CCC1)c1ccc(Cl)cc1	14*	·	·	-1	-6	1	-5	0
COc1ccc(NC(=O)n2nc(OC(=O)c3cccs3)cc2N)cc1	9.1*	7	?	-6	10	0	3	2
COc1ccc(NC(=O)c2ccc([N+](=O)[O-])o2)cc1	12*	-2	30	-3	25	1	29*	3
Oc1[nH]c(N=C2N=c3ccccc3=N2)c2ccccc12	14*	-4	11	6	-1	-1	7	37*
CCOC(=O)N1CCN(c2ccc(C(C)=O)cc2F)CC1	-4	9	6	-2	6	0	·	·
CCOC(=O)C1CCCN(C(=O)COC(=O)c2cccs2)C1 (configuration not stated)	0	·	3	3	-3	0	·	·
Cc1ccccc1S(=O)(=O)NCC[C@@H]1CC[C@@H](NC(=O)C2CCC2)[C@@H](CO)O1	·	·	0	·	·	·	·	·
COc1cc(-c2cc(NC=O)c3ncc(-c4ccc(C(C)=O)cc4)n3c2)ccc1O	14*	·	-13	·	·	·	21*	5
COc1cccc(S(=O)(=O)N2C[C@H](O)COC[C@H]3O[C@H](CC(=O)N4CCCCC4)CC[C@@H]32)c1	·	·	1	·	·	·	·	·
CN(C)C(=O)C[C@@H]1CC[C@@H]2[C@H](COC[C@H](O)CN2CC2CCOCC2)O1	·	·	7	·	·	·	·	·
S=C(c1ccc(-c2ccc(Cl)cc2Cl)o1)N1CCCC1	0	·	·	·	·	·	·	·
CCOC(=O)c1ccc2[nH]c3c(c2c1)CCCC3	13*	5	66*	-5	1	1	7	8.9*
SMILES	SMARCA2 act	DYRK1A inh	esBAF inh	dFosB act	Rtt109 HAT inh	CDK5 p35 inh	SMARCA2 conf	GAL4-VP16 Luc
O=C(CSc1nnc(C2CC2)n1C1CC1)c1cccs1	-2	-4	4	-4	-6	-2	·	·
Cc1ccnc(NC(=S)NC(=O)/C=C/c2ccco2)c1	8.0*	4	·	-9	0	-2	11*	8.9*
CO[C@@H]1CN(C)C(=O)c2ccc(NC(=O)Cc3ccccc3)cc2OC[C@@H](C)N(CC2CC2)C[C@@H]1C	·	·	0	·	·	·	·	·
Cc1nnc(N2C(=O)c3cccc4c([N+](=O)[O-])ccc(c34)C2=O)s1	22*	3	-1	-2	6	-6	-16	15*
ClC(Cl)(c1nnnn1-c1ccccc1)c1nnnn1-c1ccccc1	24*	-2	-13	0	?	3	-4	-1
CCN(CC)CCN(C(=O)c1ccc2c(c1)OCCO2)c1nc2cc3c(cc2s1)OCO3	0	-3	7	3	17	0	·	·
Cc1cc(C(=O)NCc2ccccc2Br)no1	9.4*	3	8	-1	-8	0	1	1
Cc1csc(NC(=O)CSc2ccccc2F)n1	8.4*	3	·	-6	15	0	2	4
O=C(CSc1ncn[nH]1)c1ccc2c(c1)OCO2	8.6*	31	5	4	2	1	1	1
COc1nc(-c2ccccc2)nnc1-c1ccccc1	11*	-3	40	-15	0	1	7	13*

From PubChem
